Results: the supplement of paper PMC6897291

Tested on: RIVA
Assay: growth inhibition by drug plus 177Lu-lilotomab satetraxetan (1 - RLU/untreated control) (fraction); higher = stronger inhibition
Conditions: 177Lu-lilotomab satetraxetan 0.5 ug/ml
Procedure: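 RIVA (RI-1) ABC-DLBCL cells were pretreated or not for 18 h with 0.5 ug/ml 177Lu-lilotomab satetraxetan (600 MBq/mg), washed and seeded (3000 cells/well) on 384-well plates pre-printed with the Selleck Cambridge Cancer Compound library. Viability was read by RealTime-Glo luminescence on days 3-6 after seeding. Effect = 1 - RLU/mean RLU of the 48 untreated no-drug control wells per plate; Bliss score = (M-E)/(1-Fa).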

Row | Compound | growth inhibition by drug plus 177Lu-lilotomab satetraxetan (10 nM, time (day): 3) | growth inhibition by drug plus 177Lu-lilotomab satetraxetan (10 nM, time (day): 4) | growth inhibition by drug plus 177Lu-lilotomab satetraxetan (10 nM, time (day): 5) | growth inhibition by drug plus 177Lu-lilotomab satetraxetan (10 nM, time (day): 6) | growth inhibition by drug plus 177Lu-lilotomab satetraxetan (100 nM, time (day): 3) | growth inhibition by drug plus 177Lu-lilotomab satetraxetan (100 nM, time (day): 4) | growth inhibition by drug plus 177Lu-lilotomab satetraxetan (100 nM, time (day): 5) | growth inhibition by drug plus 177Lu-lilotomab satetraxetan (100 nM, time (day): 6)
1 | N[C@@H](Cc1ccc(N(CCCl)CCCl)cc1)C(=O)O [Melphalan] | 0.357 | 0.502 | 0.516 | 0.527 | 0.365 | 0.48 | 0.492 | 0.494
2 | CC[C@@H](C(=O)[C@@H](C)[C@@H](O)[C@H](C)[C@@H]1O[C@@H]([C@@H](CC)C(=O)O)CC[C@@H]1C)[C@H]1O[C@]2(C=C[C@@H](O)[C@]3(CC[C@@](C)([C@H]4CC[C@](O)(CC)[C@H](C)O4)O3)O2)[C@H](C)C[C@@H]1C [Salinomycin (Procoxacin)] | 0.491 | 0.572 | 0.591 | 0.6 | 0.481 | 0.518 | 0.517 | 0.502
3 | CN(C)CCN(C)CCc1ccc(Cl)c(Cl)c1 | 0.215 | 0.408 | 0.459 | 0.48 | 0.0519 | 0.192 | 0.22 | 0.211
4 | CC(C)[C@]12O[C@H]1[C@@H]1O[C@]13[C@]1(O[C@H]1C[C@H]1C4=C(CC[C@@]13C)C(=O)OC4)[C@@H]2O [Triptolide] | 0.648 | 0.885 | 0.928 | 0.948 | 0.941 | 0.967 | 0.979 | 0.984
5 | N.N.[Cl][Pt][Cl] [Cisplatin] | 0.539 | 0.565 | 0.592 | 0.599 | 0.463 | 0.526 | 0.544 | 0.57
